Drawing on PubChem BioAssay, this text covers growth inhibition, inhibition and outcome for 20 compounds.

Experiment [1] in a line: antimalarial activity against Dd2 strain (AID 2302;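 active = growth inhibition above 50% at the single 2 µM test dose, taken to imply half-maximal potency below 2 µM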;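 also: 0% = DMSO untreated growth and 100% = chloroquine plus artemisinin killed control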). Particulars: P. falciparum Dd2 in RBCs, LDH growth readout, 72 h; at 2 µM; stronger effect = higher value.
Experiment [2] is described as follows: human hepatoma cell viability loss – ATP luminescence, cytotoxicity control for P. falciparum antimalarial project, primary screen (AID 2303;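 active = inhibition above 50%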;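 also: 0% = DMSO wells and 100% = digitonin-killed cells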). The note with it: HepG2 viability, 24-48 h, at 10 µM, stronger effect = higher value.
Experiment [3] concerns the target L-lactate dehydrogenase (Plasmodium falciparum (isolate CDC / Honduras)) (UniProt Q27743). In words: PfLDH activity inhibition – cell lysate, 3D7 strain, counter-screen for P. falciparum growth inhibition project (AID 2304).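 Also: 0% = vehicle and 100% = reference inhibitor.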 Particulars: P. falciparum 3D7 crude extract, LDH APAD/NBT absorbance; at 2 µM; stronger effect = higher value.
A short description of experiment [4]: inhibition of 3D7 malaria parasite growth – strain 3D7 (AID 2306).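 Also: 0% = DMSO wells and 100% = chloroquine plus artemisinin control wells.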 Particulars: P. falciparum 3D7 erythrocytic growth, LDH absorbance, 72 h; at 2 µM; stronger effect = higher value.
Experiment [5] addresses Calcium-dependent protein kinase 1 (Plasmodium falciparum (isolate 3D7)) (UniProt P62344). The experiment is described as follows: PfCDPK1 kinase inhibitors, biochemical, TCAMS library (AID 1159585; cut-off not given, nearly all actives have IC50 up to about 0.98 µM;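 also: inhibitors leave more ATP so luminescence rises with inhibition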). Particulars: recombinant PfCDPK1, Kinase-Glo ATP depletion luminescence. (Kinase-Glo measures the ATP left after a reaction by luminescence.)
The target in experiment [6] is Plasmodium falciparum protein kinase 6 (PK6, PF3D7_1337100) (UniProt Q8IDW1). The experiment is described as follows: PfPK6 kinase inhibitors, biochemical, TCAMS library (AID 1159586). The note with it: recombinant PfPK6, Kinase-Glo ATP depletion luminescence.
Experiment [7] addresses Protein kinase 7 (PK7), Plasmodium falciparum 3D7 (PF3D7_0213400) (UniProt Q7YTF7). The experiment is described as follows: inhibition of Plasmodium PK7 catalytic activity – biochemical, TCAMS antimalarial set, Kinase-Glo luminescence (AID 1159587). The note with it: recombinant PfPK7, Kinase-Glo ATP depletion luminescence.
For experiment [8], the target named is Calcium-dependent protein kinase 4 (Plasmodium falciparum (isolate 3D7)) (UniProt Q8IBS5). The experiment is described as follows: PfCDPK4 kinase inhibitors, biochemical, TCAMS library (AID 1159588; cut-off not given, nearly all actives have IC50 up to about 0.91 µM). Particulars: recombinant PfCDPK4, Kinase-Glo ATP depletion luminescence.

A number with no mark means an inactive call. For some of these results: Potency and affinity values are given separately. The source made the active and inactive calls. Unless noted, no rule for the calls is given here.

Sequence of Calcium-dependent protein kinase 1 (Plasmodium falciparum (isolate 3D7)) (P62344 whole entry, looked up): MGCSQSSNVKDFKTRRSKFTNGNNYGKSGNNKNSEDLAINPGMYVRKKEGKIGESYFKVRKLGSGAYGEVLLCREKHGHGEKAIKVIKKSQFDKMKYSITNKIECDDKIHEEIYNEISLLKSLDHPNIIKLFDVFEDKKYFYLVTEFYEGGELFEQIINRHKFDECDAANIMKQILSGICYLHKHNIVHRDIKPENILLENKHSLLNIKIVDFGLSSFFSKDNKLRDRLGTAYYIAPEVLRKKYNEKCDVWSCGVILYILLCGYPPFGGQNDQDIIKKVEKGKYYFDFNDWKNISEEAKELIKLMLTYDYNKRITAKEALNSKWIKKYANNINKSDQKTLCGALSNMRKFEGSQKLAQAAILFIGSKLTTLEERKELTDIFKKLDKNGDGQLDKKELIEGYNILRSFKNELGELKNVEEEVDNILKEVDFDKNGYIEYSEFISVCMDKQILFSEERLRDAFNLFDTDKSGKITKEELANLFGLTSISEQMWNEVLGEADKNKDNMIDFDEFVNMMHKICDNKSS
Sequence of L-lactate dehydrogenase (Plasmodium falciparum (isolate CDC / Honduras)) (Q27743 whole entry, looked up): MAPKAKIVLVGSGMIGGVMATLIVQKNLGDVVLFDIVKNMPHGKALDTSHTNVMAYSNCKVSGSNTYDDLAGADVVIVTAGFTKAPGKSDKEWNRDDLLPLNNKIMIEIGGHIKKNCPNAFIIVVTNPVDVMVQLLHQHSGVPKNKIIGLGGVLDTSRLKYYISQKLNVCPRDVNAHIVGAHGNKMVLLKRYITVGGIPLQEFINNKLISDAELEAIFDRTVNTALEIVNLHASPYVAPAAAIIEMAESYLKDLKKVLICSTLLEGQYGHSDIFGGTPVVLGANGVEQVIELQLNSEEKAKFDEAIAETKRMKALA
Sequence of Protein kinase 7 (PK7), Plasmodium falciparum 3D7 (PF3D7_0213400) (Q7YTF7 1-343): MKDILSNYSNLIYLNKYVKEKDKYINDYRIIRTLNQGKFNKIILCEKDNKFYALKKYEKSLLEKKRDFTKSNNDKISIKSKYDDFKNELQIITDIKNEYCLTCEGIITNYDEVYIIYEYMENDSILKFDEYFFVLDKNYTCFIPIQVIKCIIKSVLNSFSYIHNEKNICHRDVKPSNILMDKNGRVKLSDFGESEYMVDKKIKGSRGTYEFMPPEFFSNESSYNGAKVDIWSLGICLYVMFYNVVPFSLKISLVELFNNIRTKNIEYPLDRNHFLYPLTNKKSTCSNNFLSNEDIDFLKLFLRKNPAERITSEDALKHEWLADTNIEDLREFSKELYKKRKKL
Sequence of Plasmodium falciparum protein kinase 6 (PK6, PF3D7_1337100) (Q8IDW1 1-305): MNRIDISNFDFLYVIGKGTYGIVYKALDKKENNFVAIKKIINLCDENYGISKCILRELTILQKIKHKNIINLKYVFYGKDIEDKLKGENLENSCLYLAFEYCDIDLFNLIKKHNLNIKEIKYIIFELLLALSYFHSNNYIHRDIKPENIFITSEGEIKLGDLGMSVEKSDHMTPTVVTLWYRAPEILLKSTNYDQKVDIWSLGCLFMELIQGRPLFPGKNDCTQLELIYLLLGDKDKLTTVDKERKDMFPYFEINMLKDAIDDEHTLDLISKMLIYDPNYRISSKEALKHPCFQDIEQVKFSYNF
Sequence of Calcium-dependent protein kinase 4 (Plasmodium falciparum (isolate 3D7)) (Q8IBS5 whole entry, looked up): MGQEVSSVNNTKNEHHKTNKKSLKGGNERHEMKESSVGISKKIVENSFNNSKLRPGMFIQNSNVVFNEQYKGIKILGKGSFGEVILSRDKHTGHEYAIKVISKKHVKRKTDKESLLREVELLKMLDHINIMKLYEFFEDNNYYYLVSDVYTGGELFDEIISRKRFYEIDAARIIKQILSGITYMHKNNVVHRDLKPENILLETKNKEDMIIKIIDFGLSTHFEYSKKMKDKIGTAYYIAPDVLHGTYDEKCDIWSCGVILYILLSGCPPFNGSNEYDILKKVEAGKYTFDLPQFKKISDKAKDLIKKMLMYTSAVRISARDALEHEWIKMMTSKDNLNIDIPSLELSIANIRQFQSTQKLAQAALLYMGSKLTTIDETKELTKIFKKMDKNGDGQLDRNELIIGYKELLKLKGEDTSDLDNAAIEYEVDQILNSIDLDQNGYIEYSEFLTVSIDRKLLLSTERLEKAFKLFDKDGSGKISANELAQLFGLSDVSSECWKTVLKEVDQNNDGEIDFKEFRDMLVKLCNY

For orientation: inhibition means the drop in the measured response relative to a control, in per cent. In the case of `CC(=O)Nc1ccc2[nH]cc(C3CCN(CC4CCC(NC(=O)/C=C/c5ccc(Cl)c(Cl)c5)CC4)CC3)c2n1` (stereo not given), the growth inhibition in experiment [1] was 79% (active); in experiment [4] it was 101% (active). Also, the inhibition in experiment [2] was 17%; in experiment [3], -1%. Further, the result in experiment [5], in experiment [6], in experiment [7] and in experiment [8] was inactive.

For `O=[N+]([O-])c1ccc(C=NNc2nc(Nc3ccccc3)nc(Nc3ccccc3)n2)o1`, the growth inhibition was 61% (active) in experiment [1] and 94% (active) in experiment [4]. In addition, the inhibition in experiment [2] was 5%; in experiment [3], -4%. For the same compound, the outcome in experiment [5], in experiment [6], in experiment [7] and in experiment [8] was inactive.

`Cc1nc(-c2nc(NCCc3cnccn3)ncc2-c2ccsc2)sc1C`: the growth inhibition in experiment [1] is 40%; in experiment [4], 98% (active). Also, the figures for the inhibition in experiment [2] and in experiment [3] were -7% and 0%, respectively. Besides, the result in experiment [5], in experiment [6], in experiment [7] and in experiment [8] was inactive.

Consider `COc1ccc(Nc2nccc(-c3cccc(NC(=O)c4cc5cc(F)ccc5[nH]4)c3)n2)cc1`, for which the growth inhibition in experiment [1] is 37%; in experiment [4], 92% (active). The inhibition was 3% in experiment [2] and 5% in experiment [3]. Further, the result in experiment [5], in experiment [6], in experiment [7] and in experiment [8] was inactive.

Turning to `c1cc(-c2ccc(CN3CCCC3)cc2)cc(-c2nc3ccccc3[nH]2)c1`, the results for the growth inhibition in experiment [1] and in experiment [4] were 52% (active) and 100% (active), respectively. For the same compound, the inhibition is 25% in experiment [2] and 0% in experiment [3]. For the same compound, the result in experiment [5], in experiment [6], in experiment [7] and in experiment [8] was inactive.

`Cc1cc(N(C)C)nc(Nc2ccc(NC(=O)c3c(F)cccc3Cl)cc2)n1`: the growth inhibition in experiment [1] was 36%; in experiment [4], 90% (active). Also, the inhibition was 15% in experiment [2] and 4% in experiment [3]. The result in experiment [5], in experiment [6], in experiment [7] and in experiment [8] was inactive.

Take `COc1ccc(CNC2CCN(C)CC2)cc1-c1ccc(S(=O)(=O)NCCN2CCCC2)s1`: the growth inhibition in experiment [1] is 1%; in experiment [4], 90% (active). The inhibition is 2% in experiment [2] and -2% in experiment [3]. Moreover, the outcome in experiment [5], in experiment [6], in experiment [7] and in experiment [8] was inactive.

As to `CC(C)(C)NCCN(Cc1ccc(-c2ccc(C(F)(F)F)cc2)cc1)C(=O)Cn1c(CCc2cccc(F)c2F)nc(=O)c2c1CCC2`, the results for the growth inhibition in experiment [1] and in experiment [4] were 48% and 95% (active), respectively. For the same compound, the inhibition in experiment [2] and in experiment [3] was 6% throughout. The result in experiment [5], in experiment [6], in experiment [7] and in experiment [8] was inactive.

On to `Cc1cc(NN=Cc2ccccc2[N+](=O)[O-])c2cccc(C)c2n1`, for which the figures for the growth inhibition in experiment [1] and in experiment [4] were 100% (active) and 99% (active), respectively. In addition, the inhibition in experiment [2] was -6%; in experiment [3] it was 1%. Further, the result in experiment [5], in experiment [6], in experiment [7] and in experiment [8] was inactive.

Take `COC(=O)c1cccc(OCCNC2CCN(C[C@H](O)c3ccnc4ccc(OC)cc34)CC2)c1`: the values for the growth inhibition in experiment [1] and in experiment [4] were 96% (active) and 100% (active), respectively. Also, the inhibition in experiment [2] was -7%; in experiment [3], -10%. Moreover, the result in experiment [5], in experiment [6], in experiment [7] and in experiment [8] was inactive.

Turning to `CCOc1cccc(C(=O)Nc2nonc2-c2ccc(OC)c(OC)c2)c1`, the values for the growth inhibition in experiment [1] and in experiment [4] were 95% (active) and 92% (active), respectively. In addition, the inhibition in experiment [2] was 11%; in experiment [3], 4%. Further, the outcome in experiment [5], in experiment [6], in experiment [7] and in experiment [8] was inactive.

As for `O=C(c1cc(-c2ccccc2O)on1)N1CCN(C(c2ccccc2)c2ccccc2)CC1`, the growth inhibition in experiment [1] was 88% (active); in experiment [4] it was 97% (active). Moreover, the inhibition is 12% in experiment [2] and 1% in experiment [3]. For the same compound, the outcome in experiment [5], in experiment [6], in experiment [7] and in experiment [8] was inactive.

Take `CCCN1CCN(CC(O)CNC(=O)Nc2ccc(Cl)cc2)CC1` (stereo not given): the growth inhibition in experiment [1] and in experiment [4] was 100% (active) in each case. Moreover, the inhibition in experiment [2] was 6%; in experiment [3] it was -3%. The outcome in experiment [5], in experiment [6], in experiment [7] and in experiment [8] was inactive.

With `Cc1cc(N[C@@H](CC(C)C)C(=O)NCc2cccc(F)c2)nc(Nc2ccccc2)n1`, the growth inhibition in experiment [1] is 76% (active); in experiment [4], 100% (active). Besides, the inhibition in experiment [2] is -5%; in experiment [3], 2%. Further, the result in experiment [5], in experiment [6], in experiment [7] and in experiment [8] was inactive.

`Cc1sc2nc(CN3CCCC3)nc(-n3c(NCCO)nc4ccccc43)c2c1C`: the growth inhibition in experiment [1] was 11%; in experiment [4] it was 96% (active). Also, the inhibition in experiment [2] was 19%; in experiment [3], -2%. Also, the result in experiment [5], in experiment [6], in experiment [7] and in experiment [8] was inactive.

Consider `O=C(Nc1ccc(Cl)cc1)Nc1ccc(-c2cccc(-c3nc4ccc(F)cc4[nH]3)c2)cc1`, for which the growth inhibition in experiment [1] was 96% (active); in experiment [4] it was 101% (active). Besides, the inhibition was 74% (active) in experiment [2] and -1% in experiment [3]. Further, the outcome in experiment [5], in experiment [6], in experiment [7] and in experiment [8] was inactive.

As to `CCNC(=O)c1ccc2c(c1)c(C)c(C)n2Cc1ccc(F)cc1`, the growth inhibition in experiment [1] is 91% (active); in experiment [4], 93% (active). Further, the results for the inhibition in experiment [2] and in experiment [3] were 25% and -1%, respectively. In addition, the result in experiment [5], in experiment [6], in experiment [7] and in experiment [8] was inactive.

Regarding `O=C(NCCc1ccccc1F)c1cc(Br)cc(N2CCN(c3ccncc3)CC2)c1`, the growth inhibition in experiment [1] was 67% (active); in experiment [4], 97% (active). The inhibition in experiment [2] was 29%; in experiment [3], -2%. Also, the outcome in experiment [5], in experiment [6], in experiment [7] and in experiment [8] was inactive.

Take `Oc1cc2c(cc1CN1CCN(Cc3ccc(Cl)s3)CC1)CCC2`: the growth inhibition was 76% (active) in experiment [1] and 98% (active) in experiment [4]. The inhibition in experiment [2] is 7%; in experiment [3], -3%. The outcome in experiment [5], in experiment [6], in experiment [7] and in experiment [8] was inactive.

As for `CCN(CC)C(=NCCCCCCN=C(/N=C(/N)Nc1ccc(Br)cc1)N(CC)CC)/N=C(/N)Nc1ccc(Br)cc1`, the growth inhibition is 95% (active) in experiment [1] and 96% (active) in experiment [4]. Besides, the inhibition in experiment [2] is -7%; in experiment [3] it was -5%. Also, the result in experiment [5], in experiment [6], in experiment [7] and in experiment [8] was inactive.
